Screening data: PubChem BioAssay, National Center for Advancing Translational Sciences (NCATS)
Only some compounds are listed: those with a hit (about 7.4% of all), similar ones and a draw of the others.
FLuc inh-1: inhibitors of firefly (Photinus pyralis) luciferase. P08659. Potency, µM (series often up to 115 µM), hits mostly inhibitors. hit rate 2.5% among 76,000. purified P. pyralis luciferase, luminescence, biochemical; also: % is scaled to controls: 0 for no effect and ±100 for the full control effect; nearly all actives have a fitted effect of over 65% in size
Target sequence (P08659 whole entry, looked up): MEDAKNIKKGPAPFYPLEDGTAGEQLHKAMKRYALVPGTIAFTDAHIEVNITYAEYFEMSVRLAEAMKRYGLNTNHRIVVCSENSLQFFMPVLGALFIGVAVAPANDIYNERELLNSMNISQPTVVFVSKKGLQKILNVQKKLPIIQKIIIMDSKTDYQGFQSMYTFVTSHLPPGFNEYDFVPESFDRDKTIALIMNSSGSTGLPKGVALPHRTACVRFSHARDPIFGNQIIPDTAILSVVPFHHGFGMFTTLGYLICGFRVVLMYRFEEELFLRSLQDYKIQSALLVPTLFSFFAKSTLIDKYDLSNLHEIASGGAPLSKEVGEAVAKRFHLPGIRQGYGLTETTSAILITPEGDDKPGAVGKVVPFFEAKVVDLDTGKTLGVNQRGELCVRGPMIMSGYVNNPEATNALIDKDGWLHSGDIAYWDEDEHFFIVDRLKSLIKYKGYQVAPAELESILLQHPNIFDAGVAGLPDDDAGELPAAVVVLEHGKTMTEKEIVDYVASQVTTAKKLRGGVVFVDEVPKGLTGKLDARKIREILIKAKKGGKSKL
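Inhibitors were tested against purified firefly luciferase in a biochemical, low-substrate format (both substrates at 10uM) and luminescence measured with a CCD imager.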
HEK293 viab: reduces viability of HEK-293 SNCA reporter cells; HEK-293-SNCA-luc viability, GF-AFC fluorescence, 24 h; Potency, µM (highest dose often 57.1 µM), for the others: at the top dose activity change, negative = cytotoxicity, usual class: cytotoxic; hit rate 0.12% among 150,000;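 also: 0% = DMSO-treated cells and -100% = medium-only wells without cells; nearly all actives have a fitted effect of over 30% in size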
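Cytotoxicity counterscreen: after 24 h compound treatment of genome-edited SNCA-luciferase HEK-293 cells, live-cell protease substrate GF-AFC read by fluorescence after 30 min; activity scaled between DMSO (0%) and medium-only (-100%), curves Hill-fitted.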
NIH3T3 tox: cytotoxic compounds in NIH 3T3 cells; NIH 3T3 viability, CellTiter-Glo ATP luminescence, 48-72 h; Potency, µM (titrated, usually from 96.7 µM), without a hit: at the top dose activity change, negative = cytotoxicity, most hits filed as inhibitors; hit rate 4.3% among 94,000; AID 1345082; also: % is scaled to controls: 0 for no effect and ±100 for the full control effect; nearly all actives have a fitted effect of over 55% in size
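Cells were seeded at 400 per well, treated with pin-transferred compound, and kept 48 or 72 hr at 37 °C before CellTiter-Glo addition and luminescence imaging of cellular ATP.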
SNCA expr inhib: SNCA gene expression inhibition; HEK-293 SNCA-luciferase knock-in, luminescence, 24 h; Potency, µM (highest dose often 57.2 µM), for inactives: top-dose activity change, negative = inhibition, hits mostly inhibitors; hit rate 0.17% among 140,000;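 also: plate controls were DMSO cells for no effect and cell-free wells for full effect; nearly all actives have a fitted effect of over 45% in size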
HEK cytotox: cytotoxic compounds in HEK 293 cells; HEK 293 viability, ATP luminescence (CellTiter-Glo), 48-72 h; AID 1345083; Potency, µM (top dose mostly 115 µM), for the others: top-dose activity change, negative = cytotoxicity, actives largely listed as inhibitors; hit rate 6.6% among 94,000; also: % is scaled to controls: 0 for no effect and ±100 for the full control effect; nearly all actives have a fitted effect of over 60% in size
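250 HEK 293 cells/well; compound by pintool; incubated 48 or 72 hr at 37 degree Celsius; CellTiter-Glo added, 10 min RT, luminescence imaged.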
hNpr1 antagonist: blocks ANP-stimulated signaling of human Npr1 receptor. P16066. HEK293 hNpr1 GloSensor cGMP, ANP-stimulated luminescence. Potency, µM (top dose mostly 46.3 µM), without a hit: at the highest dose activity change, negative = inhibition, usual class: inhibitors. hit rate 1.6% among 76,000. AID 1347048; calls by dose curve; also: % is scaled to controls: 0 for no effect and ±100 for the full control effect; nearly all actives have a fitted effect of over 60% in size
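HEK293 cells stably expressing human Npr1 and cGMP GloSensor pGS-40F, loaded 2 h with 2% GloSensor reagent, given compound 30 min at room temperature. Luminescence read before and 20 min after 0.1 nM hNppA.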
FLuc SDR no ATP: stabilizes firefly luciferase without ATP; hit rate 7.8% among 1,300; shares compounds with FLuc inh-1; AID 1963318; Potency, µM (series often up to 32.7 µM), for inactives: at the top dose activation (signal gain), usual class: activators; Purified FLuc-C-HiBiT, Nano-Glo HiBiT luminescence, no ATP; also: nearly all actives have a fitted effect of over 55% in size
FLuc SDR ATP: binders stabilizing firefly luciferase, plus ATP; shares compounds with FLuc inh-1; purified FLuc-C-HiBiT + ATP, HiBiT complementation luminescence; Potency, µM (series often up to 32.7 µM), without a hit: at the highest dose activation (gain of signal), most hits filed as activators; hit rate 8.7% among 1,300; AID 1963319;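 also: signal reports ligand binding via conformational change of the enzyme rather than luciferase catalysis; % of control where 0% means no effect; nearly all actives have a fitted effect of over 55% in size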
FLuc inh-2: blocks firefly luciferase enzymatic activity. shares compounds with FLuc inh-1. purified FLuc-C-HiBiT enzyme, luciferin luminescence. Potency, µM (series often up to 32.7 µM), inactives show at the highest dose activity change, negative = inhibition, most hits filed as inhibitors. hit rate 42% among 1,300. AID 1963320; also: % is scaled to controls: 0 for no effect and ±100 for the full control effect; nearly all actives have a fitted effect of over 70% in size
An asterisk follows results filed as active; i = inactive; ? = inconclusive; / = no result shown; [ ] = another dose, or the depositor's remark. Unless noted, calls follow the shape of the dose curve; as a rule, active = well fitted curve in the direction sought with a large enough effect; inconclusive = small, poorly fitted or top-dose-only effect, or another doubt; inactive = no such curve, though single readings can be large; an effect the other way counts as inactive or inconclusive. Potency is read from the fitted curve at half-maximal effect.

SMILES	FLuc inh-1	HEK293 viab	NIH3T3 tox	SNCA expr inhib	HEK cytotox	hNpr1 antagonist	FLuc SDR no ATP	FLuc SDR ATP	FLuc inh-2
CCN1CCN(C(=O)Cn2c(C)ccc(NC(=O)Nc3ccc(C)cc3)c2=O)CC1	4.5µM*	1%	-2%	14%	-14%	-7%	?	?	5µM*
O=C(O)c1ccc(-c2noc(-c3ccc(C(F)(F)F)cc3)n2)cc1	/	/	/	/	/	/	?	0.44µM*	0.31µM*
Cc1cnc(NC(=O)c2ccc3c(c2)OCC(=O)N(C)C3)s1	/	/	/	/	/	/	?	?	14µM*
COc1ccc(CN(C(=O)c2cc3ccccc3oc2=O)C2CCS(=O)(=O)C2)cc1OC (stereo not given)	/	-2%	/	111%	/	/	20%	?	-17%
COc1ccc(NC(=O)Nc2cccc(-c3ccc(N4CCOCC4)nn3)c2)cc1Cl	0.63µM*	?	?	?	22µM*	13µM*	?	?	1.2µM*
Cc1nc2cc(-c3cccc(F)c3)nn2c(C)c1CCC(=O)NC1CCCCC1	/	7%	/	?	/	/	12%	?	?
CCNC(=O)N[C@@H]1C=C[C@@H](c2c(C)nn(-c3ccc(C(F)(F)F)cc3)c2C)C1	1.6µM*	?	?	-45%[87.6 µM]	22µM*	25µM*	25%[49.3 µM]	?	14µM*
Cc1nn2c(c1-c1ccccc1C(C)C)N(C(=O)C1CCOCC1)CCC2	i	1%[87.6 µM]	?	7%[87.6 µM]	?	4%[70.6 µM]	/	/	/
Cc1ccc(OCC(=O)N2CCC3(CC2)CC(N2CCOCC2)CCO3)cc1 (stereo not given)	/	-14%	-15%	-9%	-1%	/	/	/	/
CCn1cc(CN2CCC3(CC2)CC(C(=O)N2CCOCC2)N(C)C3)cn1 (stereo not given)	/	14%	-8%	-1%	-1%	/	/	/	/
Cc1ccc2oc([C@H]3CCN(Cc4cccs4)C3)nc2c1	10µM*	0%[87.6 µM]	?	18%[87.6 µM]	100µM*	-23%[70.6 µM]	18%[49.3 µM]	16%[49.3 µM]	?
Cc1ccc(-c2cc3c(=O)n(CCNC(=O)c4cccnc4)ccn3n2)c(C)c1	8.9µM*	-3%	?	93%	?	5%	30%	?	?
O=C(NCc1cccc(Cl)c1)c1ccc2nc(-c3ccccn3)oc2c1	/	5%	?	75%	?	/	/	/	/
Cc1cnc(C2CC2)n1CCNC(=O)C1CC1	/	0%	-12%	-8%	-3%	/	/	/	/
COc1ccc(CNC(=O)N2CCCC2c2noc(COc3ccc(C)cc3)n2)cc1 (stereo not given)	i	2%	?	40%	?	-18%	/	/	/
O=C(CSc1nnc2ccccn12)Nc1cccc(-c2nc3ccccc3s2)c1	/	/	/	/	/	/	13%	9%	-7%
O=C1c2cnc(-c3ccc(F)cc3F)nc2OCCN1CC1CC1	/	/	/	/	/	/	30%[49.3 µM]	?	?
Cc1ccc(N2C(=O)c3n[nH]c(C)c3C2c2ccc(Cl)cc2)cc1 (stereo not given)	/	?	/	65%	/	/	17%	12%	?
COc1ccc(C(=O)N2CCC3(CC2)CCC(O)(CN(C)C)CC3)cn1	/	1%	-11%	-10%	-4%	/	/	/	/
Cc1c(C(=O)Nc2cccc(-c3nc4ccccc4s3)c2)oc2ccccc12	/	4%	/	55%	/	/	9%	10%	-26%
Cc1cccc(-c2cccc(CN3CCC(NC(=O)c4ccccc4Cl)CC3)c2)c1	/	?	?	-30%	?	/	/	/	/
